HSP90 refold inh: inhibitors of HSP90 luciferase refolding in rabbit reticulocyte lysate; luciferase refolding luminescence, 3 h; inhibition, % at 5.6 µM; actives 0.91% (n = 290,000); AID 1789;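 active = inhibition above the screen-wide mean plus 3 SD, computed separately per campaign, cut at about 16% in these data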;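 also: 0% = DMSO wells and 100% = 60 µM geldanamycin wells; inhibitors lower the luminescence because luciferase stays unfolded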
SENP6 inh: SENP6 protease inhibition; actives 1.8% (n = 330,000); Recombinant SENP6 catalytic domain, aminoluciferin luminescence; AID 2599; Q9GZR1; inhibition, % at 10 µM;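 active = inhibition above about 50% at the single tested dose, limit read from the data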;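 also: plate controls were DMSO wells with enzyme for no effect and DMSO wells lacking enzyme for full effect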
SENP8 block-1: inhibitors of human SENP8 protease | inhibition, % at 20 µM | recombinant SENP8, Nedd8 substrate fluorescence | actives 0.64% (n = 360,000) | AID 602440; in the data active = inhibition mostly above about 40%, no sharp cut-off; inactive = mostly below about 27%
Target sequence (Q96LD8 whole entry, looked up): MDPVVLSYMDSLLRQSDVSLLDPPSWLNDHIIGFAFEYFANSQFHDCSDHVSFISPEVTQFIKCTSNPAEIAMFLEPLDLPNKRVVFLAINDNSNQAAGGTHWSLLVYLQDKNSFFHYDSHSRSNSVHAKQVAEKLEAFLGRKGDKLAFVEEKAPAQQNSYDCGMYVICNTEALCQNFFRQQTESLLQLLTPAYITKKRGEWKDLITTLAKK
SENP7 block: inhibitors of human SENP7 protease; Q9BQF6; recombinant SENP7, Z-RLRGG-aminoluciferin luminescence, 40 min; inhibition, % at 5 µM; actives 1.5% (n = 330,000);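 active = inhibition above about 50% at the single test dose, limit read from the data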;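 also: plate controls were DMSO with enzyme for no effect and no enzyme buffer wells for full effect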
SENP8 block-2: SENP8 protease inhibition | Q96LD8 | purified SENP8, Z-RLRGG-aminoluciferin cleavage, luminescence | inhibition, % at 10 µM | actives 1.2% (n = 330,000) | AID 2540; in the data active = inhibition above about 50%
LGR2 antag: inhibitors of bursicon-induced Drosophila LGR2 receptor cAMP signaling | HEK293 LGR2, CRE-luciferase, bursicon-stimulated, 4 h | inhibition, % at 9.99 µM | actives 0.35% (n = 380,000);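 active = drop in luminescence signal, shown as inhibition above about 50% in the replicate tests, limit read from the data, passing the limit was not always enough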;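 also: agonist challenge used bursicon conditioned medium at about half maximal strength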
SENP8 confirm: confirmation of human SENP8 protease inhibitors; shares compounds with SENP7 block; Recombinant SENP8, Z-RLRGG-aminoluciferin luminescence, 60 min; inhibition, % at 12.5 µM; actives 40% (n = 6,200); AID 488912;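 active = mean inhibition across replicates above about 50%, limit read from the data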
SENP6 conf: confirmation of human SENP6 protease inhibitors | shares compounds with SENP7 block | recombinant SENP6, Z-RLRGG-aminoluciferin luminescence | inhibition, % at 12.5 µM | actives 58% (n = 6,200) | AID 488915
SENP7 confirm: confirmation of human SENP7 protease inhibitors | shares compounds with SENP7 block | recombinant SENP7, Z-RLRGG-aminoluciferin luminescence, 40 min | inhibition, % at 12.5 µM | actives 69% (n = 6,200) | AID 488917
Casp3 SENP sel: caspase-3 inhibition (SENP selectivity assay). AID 488918. actives 60% (n = 6,200). purified caspase-3, Z-DEVD-aminoluciferin luminescence, 60 min. inhibition, % at 12.5 µM. shares compounds with SENP7 block;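 active = mean inhibition above about 50%, limit read from the data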;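 also: plate controls were enzyme with DMSO for no effect and wells without caspase-3 for full effect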
Target sequence (P42574 28-227 limits assumed): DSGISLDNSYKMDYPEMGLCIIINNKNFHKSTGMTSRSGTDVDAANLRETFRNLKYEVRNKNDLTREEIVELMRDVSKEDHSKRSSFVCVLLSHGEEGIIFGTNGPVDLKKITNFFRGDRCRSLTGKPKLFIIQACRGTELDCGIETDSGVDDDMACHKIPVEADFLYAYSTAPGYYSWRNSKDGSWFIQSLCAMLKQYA
Luc interf: luminescence interference (SENP counter-screen). actives 39% (n = 6,200). shares compounds with SENP7 block. Pre-incubated SENP8/Z-RLRGG-aminoluciferin, luciferase luminescence interference. inhibition, % at 12.5 µM;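 active = mean inhibition above about 50% when retested at one dose, limit read from the data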;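 also: plate controls were DMSO wells with completed reaction for no effect and substrate without enzyme for full effect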
The depositor's hits bear a star; . = no result given. This is a sample that favours compounds with a hit; in the whole collection about 2.3% have one here.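 The calls were made as follows, unless noted: active = mean inhibition above about 50% in the one-dose retest (limit read from the data); inactive = the rest.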

SMILES	HSP90 refold inh	SENP6 inh	SENP8 block-1	SENP7 block	SENP8 block-2	LGR2 antag	SENP8 confirm	SENP6 conf	SENP7 confirm	Casp3 SENP sel	Luc interf
Cc1oc2ccc(OCc3ccc(Br)cc3)cc2c1C(=O)O	-0.9	68.4*	11.2	-3.9	10.5	3.9	36.5	80.0*	63.0*	56.1*	26.9
Cc1cc(NC(=O)c2ccc3c(c2)OCO3)ccc1NC(=O)c1ccco1	2.2	91.2*	20.9	92.0*	91.1*	-24.6	8.1	89.9*	100.0*	95.6*	89.6*
O=C(O)C[C@H]1CC[C@H](NC(=O)c2ccncc2)[C@H](CO)O1	.	.	.	.	.	17.3	.	.	.	.	.
N=c1oc2ccccc2cc1C(=O)NC1CCCCCC1	15.6	47.3	-6.0	33.8	27.3	-31.8	.	.	.	.	.
CNc1nc2c(-c3ccc(Cl)cc3)nnn2c2ccccc12	-0.7	-13.9	-286.7	-7.9	-2.6	-2.1	.	.	.	.	.
O=C(Nc1ccc(Cl)cc1Cl)c1cc2ccccc2o1	-1.7	26.9	5.8	58.8*	-14.7	-16.2	14.3	10.2	4.1	3.5	-5.0
CC(Nc1ccc2ccccc2c1)C(=O)N/N=C/c1ccncc1 (stereo not drawn)	.	56.2*	18.4	31.5	47.7	19.2	-22.7	-17.1	-5.6	-6.4	-5.6
C[C@@H]1CN([C@@H](C)CO)C(=O)Cc2cc(NS(=O)(=O)c3cccs3)ccc2O[C@H]1CN(C)C(=O)Nc1cccc2ccccc12	.	.	.	.	.	4.1	.	.	.	.	.
Cc1ccc(C(=O)Nc2nc3ccc(S(C)(=O)=O)cc3s2)s1	-1.1	68.3*	-202.1	47.4	50.7*	.	4.6	52.7*	43.2	62.5*	22.6
C[C@@H]1CN([C@H](C)CO)C(=O)c2cc(/C=C/c3ccccc3)cnc2O[C@@H]1CN(C)C(=O)C1CCC1	.	.	.	.	.	8.3	.	.	.	.	.
C[C@@H]1CN([C@H](C)CO)C(=O)c2cccc(NC(=O)C3CCCCC3)c2O[C@@H]1CN(C)C(=O)Nc1ccc(F)cc1	.	.	.	.	.	24.4	.	.	.	.	.
COc1ccc2c3c([nH]c2c1)[C@H](CO)N(C)CC31CN(C(=O)NC(C)C)C1	.	.	.	.	.	-1.5	.	.	.	.	.
O=C(Nc1ccc(NC(=O)c2ccccn2)cc1)C(=O)Nc1ccc2c(c1)OCCO2	-0.7	-18.7	-38.7	-7.0	6.4	11.2	.	.	.	.	.
O=C(COc1ccc2ccccc2c1)Nc1ccccc1C(=O)O	-4.9	55.1*	-5.7	7.3	34.3	-4.2	54.3*	50.8*	27.3	49.8	23.4
CCC(=O)N1C[C@H](C)[C@@H](OC)CN(C)C(=O)c2cc(NC(=O)COC)ccc2OC[C@@H]1C	.	.	.	.	.	-10.7	.	.	.	.	.
CCC(=O)Nc1ccc2c(c1)C(=O)N(C)[C@@H]1CC[C@H](CC(=O)N[C@@H](C)c3ccccc3)O[C@H]1CO2	.	.	.	.	.	2.8	.	.	.	.	.
O=[N+]([O-])c1cccc(-c2nc(-c3ccncc3)no2)c1	-1.7	5.6	24.2	9.3	-15.4	.	.	.	.	.	.
O=C(Nc1ccc2c(c1)oc1ccccc12)c1ccc2c(c1)OCO2	-0.5	25.6	-17.1	61.3*	10.2	.	-6.2	6.8	7.4	3.7	3.0
COc1cc2c(=O)n(Cc3ccccc3)c(=O)n(CC(=O)NCC3CCCO3)c2cc1OC (stereo not drawn)	2.3	10.7	-63.5	5.9	3.8	.	.	.	.	.	.
COc1ccc2nc(NC(=S)N(C)C)sc2c1	-0.2	80.7*	18.5	76.3*	66.5*	.	79.9*	78.7*	94.3*	68.9*	78.6*
Cc1nc(Nc2ccccc2)sc1-c1ccccc1	-4.8	90.1*	-110.5	89.6*	82.5*	-20.9	93.9*	93.8*	99.7*	70.7*	37.7
CCCN1C[C@@H](C)[C@@H](OC)CN(C)C(=O)c2cc(NC(=O)CC)ccc2OC[C@H]1C	.	.	.	.	.	2.1	.	.	.	.	.
c1ccc(-c2cn3nc(-c4ccccc4)sc3n2)cc1	.	-4.8	-33.9	93.4*	85.2*	.	-7.7	3.1	14.8	7.2	-0.8
COc1ccc2c3c([nH]c2c1)[C@H](CO)N(CC1CC1)CC31CCN(Cc2ccccc2F)CC1	.	.	.	.	.	16.5	.	.	.	.	.
COc1ccc(OC(=O)Nc2ccccc2)cc1	-4.0	81.9*	9.5	-8.1	83.1*	-56.0	1.9	87.6*	99.7*	91.6*	85.5*
SMILES	HSP90 refold inh	SENP6 inh	SENP8 block-1	SENP7 block	SENP8 block-2	LGR2 antag	SENP8 confirm	SENP6 conf	SENP7 confirm	Casp3 SENP sel	Luc interf
COc1cccc(C(=O)/C=C/Nc2ccc(S(=O)(=O)Nc3onc(C)c3C)cc2)c1	-2.8	88.3*	-1.7	58.4*	78.3*	7.2	67.8*	66.9*	86.2*	68.5*	24.6
COC(=O)c1c[nH]n2c(=O)cc(C)nc12	-1.3	-3.4	2.3	7.3	-4.3	-17.3	.	.	.	.	.
COc1ccc(-c2noc(-c3ccc4c(c3)OCO4)n2)cc1	-3.3	-49.6	-24.4	73.3*	6.3	.	37.6	33.3	47.0	60.7*	22.1
Cc1nn(-c2ccccc2)c(C)c1/C=N/NC(=O)c1ccc(F)cc1	.	-18.6	-9.8	-12.3	-4.2	-14.4	.	.	.	.	.
COc1cccc(C(=O)Nc2ccc(-c3nnc(-c4ccco4)o3)cc2)c1	3.2	5.2	-231.4	4.6	-7.5	.	.	.	.	.	.
O=C(O)c1cccc(Nc2ncnc3sccc23)c1	-1.1	91.1*	-19.2	86.4*	79.5*	44.2	91.8*	90.6*	100.3*	63.6*	88.3*
C[C@H]1CN([C@@H](C)CO)C(=O)c2cccc(NS(=O)(=O)c3ccc(F)cc3)c2O[C@@H]1CN(C)Cc1ccc(C(=O)O)cc1	.	.	.	.	.	2.4	.	.	.	.	.
C[C@@H]1CN([C@H](C)CO)C(=O)c2cccc(NC(=O)CCCCCC(=O)Nc3ccccc3N)c2O[C@H]1CN(C)C(=O)Nc1ccc2c(c1)OCO2	.	.	.	.	.	13.5	.	.	.	.	.
Cc1snc2sc(C(=O)c3ccc(Br)cc3)c(N)c12	-3.6	-14.7	24.7	-7.3	5.8	.	.	.	.	.	.
Cc1cc(N/N=C/c2ccc3c(c2)OCO3)nc2ccccc12	-0.1	58.6*	-424.8	69.7*	47.4	-69.8	27.8	68.0*	87.5*	35.2	43.2
O=C(N=Nc1c(O)[nH]c2ccccc12)c1ccco1	2.2	60.3*	19.5	62.4*	23.7	-33.1	49.1	46.0	82.8*	80.5*	32.9
Cc1nn(Cc2ccccc2Cl)c(C)c1C(=O)NCc1ccco1	-3.2	-1.9	8.4	1.9	-0.3	.	.	.	.	.	.

From PubChem BioAssay
